# ± gives the standard deviation of the averaged measurements. In all, about 1,600 compounds were measured (“normalized growth (OD600, IQM-normalized) in LPM”: median about 1, lowest 2% from about 0.014 on). The entries come from a sample that favours the lowest values as a whole.
# System: Salmonella enterica serovar Typhimurium SL1344
# Experiment: normalized growth (OD600, IQM-normalized) in LPM (fraction of plate interquartile mean); higher = more bacterial growth (less inhibition)
# Conditions: LPM pH 5.8; 10 µM; 16 h
row,SMILES,normalized growth
1,CC(=O)N(c1onc(C)c1C)S(=O)(=O)c1ccc(N)cc1,1.08 ± 0.046
2,NC(=O)C1(N2CCCCC2)CCN(CCCC(=O)c2ccc(F)cc2)CC1,1.02 ± 0.051
3,CS(=O)(=O)c1ccc(C2=C(c3ccccc3)C(=O)OC2)cc1,1.07 ± 0.11
4,Cc1cnc(C(=O)O)c[n+]1[O-],0.993 ± 0.078
5,CCCCCCCCCC(=O)N[C@@H](Cc1c[nH]c2ccccc12)C(=O)N[C@@H](CC(N)=O)C(=O)N[C@@H](CC(=O)O)C(=O)N[C@@H]1C(=O)NCC(=O)N[C@@H](CCCN)C(=O)N[C@@H](CC(=O)O)C(=O)N[C@H](C)C(=O)N[C@@H](CC(=O)O)C(=O)NCC(=O)N[C@H](CO)C(=O)N[C@@H]([C@H](C)CC(=O)O)C(=O)N[C@@H](CC(=O)c2ccccc2N)C(=O)O[C@@H]1C [DAPTOMYCIN (5 millimolar/DMSO)],1.02 ± 0.057
6,N[C@@H](Cc1cc(I)c(Oc2cc(I)c(O)c(I)c2)c(I)c1)C(=O)O,1.03 ± 0.039
7,O=C1c2ccccc2C(=O)C1c1ccc(Br)cc1,0.935 ± 0.066
8,CCCCCCCCCCCCCCCCCCCCCCO,1.11 ± 0.1
9,N=C(N)c1ccc(N=NNc2ccc(C(=N)N)cc2)cc1,0.766 ± 0.035
10,CC1/C=C/C=C/C=C/C=C/C=C/C=C/C=C/C(OC2O[C@H](C)[C@@H](O)[C@H](N)[C@@H]2O)CC(O)C(C(=O)O)C(O)CC(=O)CC(O)CC(O)CC(O)CC(=O)CCCC(=O)CC(=O)OC1C(C)CC(C)C(O)CC(=O)c1ccc(N)cc1 (stereo partly specified),1.03 ± 0.045
11,CC(=O)OCC[N+](C)(C)C,1.05 ± 0.023
12,CC1=CC(=O)c2ccccc2C1=O,0.984 ± 0.017
13,CNC(=C[N+](=O)[O-])NCCSCc1csc(CN(C)C)n1,1.15 ± 0.28
14,CC1=CC(=O)NS(=O)(=O)O1,0.928 ± 0.054
15,CCCCCCNC(=O)n1cc(F)c(=O)[nH]c1=O,0.007569 ± 7.1e-05
16,C1CCN2C[C@@H]3C[C@@H](CN4CCCC[C@@H]34)[C@H]2C1,1.13 ± 0.04
17,COc1cc(/C=C/C(=O)N2CCCCCCC2)cc(OC)c1OC,0.961 ± 0.025
18,O=C(O)CN(CCN(CC(=O)O)CC(=O)O)CC(=O)O.[Na+].[Na+].[Na+],0.0403 ± 0.013
19,CC1(C)S[C@@H]2[C@H](N3C(=O)[C@@H](c4ccccc4)NC3(C)C)C(=O)N2[C@H]1C(=O)O,0.976 ± 0.053
20,Cc1nc(-c2ccc(OCC(C)C)c(C#N)c2)sc1C(=O)O,1.02 ± 0.038
21,CC(=O)OCC(=O)[C@@]1(O)CC[C@H]2[C@@H]3CCC4=CC(=O)C=C[C@]4(C)[C@@]3(Cl)[C@@H](Cl)C[C@@]21C,0.894 ± 0.024
22,Oc1c(I)cc(I)c2cccnc12,0.58 ± 0.02
23,CC(=O)Oc1cccc(C)c1 [meta-CRESYL ACETATE],0.995 ± 0.048
24,O=C1c2cccc(O)c2C(=O)c2c(O)cccc21,0.827 ± 0.05
25,Cc1c(OCC(F)(F)F)ccnc1C[S@@+]([O-])c1nc2ccccc2[nH]1,0.967 ± 0.085
26,CC(=O)N[C@@H]([C@@H](O)[C@H](O)[C@H](O)CO)[C@@H](O)CC(=O)C(=O)O,1 ± 0.065

row,SMILES,normalized growth
1,CC1(C)O[C@@H]2C[C@H]3[C@@H]4C[C@H](F)C5=CC(=O)C=C[C@]5(C)[C@H]4[C@@H](O)C[C@]3(C)[C@]2(C(=O)CO)O1,0.921 ± 0.042
2,CCn1cc(C(=O)O)c(=O)c2cc(F)c(N3CCNCC3)nc21,0.0514 ± 0.033
3,CC(=O)NCCCCCC(=O)O,1.11 ± 0.034
4,COC(=O)/C=C/C(=O)OC,1.42 ± 0.16
5,CC(=O)Nc1c(I)cc(I)c(C(=O)O)c1I,0.949 ± 0.12
6,CC1(C)[C@@H](O)CC[C@]2(C)[C@H]3C(=O)C=C4[C@@H]5C[C@@](C)(C(=O)O)CC[C@]5(C)CC[C@@]4(C)[C@]3(C)CC[C@@H]12,0.906 ± 0.073
7,CCCNC(C)(C)COC(=O)c1ccccc1,0.983 ± 0.027
8,Cc1cccc(C)c1NC(=O)c1ccccc1C(=O)O,1.15 ± 0.12
9,Cc1oc(=O)oc1CN1CCN(c2cc3c(cc2F)c(=O)c(C(=O)O)c2n3C(C)S2)CC1 (stereo unspecified),0.00846 ± 7.6e-05
10,CC(=O)Oc1cccc(C(=O)O)c1OC(C)=O,0.912 ± 0.079
11,O=c1cc[nH]c(=O)[nH]1,1.06 ± 0.04
12,CCC[C@@H]1C[C@@H](C(=O)N[C@@H]([C@H]2O[C@H](SC)[C@H](O)[C@@H](O)[C@H]2O)[C@@H](C)O)N(C)C1,1.096 ± 0.0085
13,CCCCC(O)c1ccccc1 (stereo unspecified),0.984 ± 0.032
14,CCCCCCCCCCCCCCCC[N+](C)(C)C,0.982 ± 0.038
15,CCCCCCCCCCCCCCCC(=O)OC[C@@H](NC(=O)C(Cl)Cl)[C@H](O)c1ccc([N+](=O)[O-])cc1,1.04 ± 0.082
16,Oc1ccc(Cl)c2cccnc12,0.847 ± 0.037
17,O=C([O-])[C@H]1/C(=C/CO)O[C@@H]2CC(=O)N21.[Li+],1.12 ± 0.076
18,CS(=O)(=O)c1ccc([C@@H](O)[C@@H](CO)NC(=O)C(Cl)Cl)cc1,0.934 ± 0.078
19,O=C(N[C@H](CO)[C@H](O)c1ccc([N+](=O)[O-])cc1)C(Cl)Cl,0.0146 ± 0.00075
20,CO[C@H]1C[C@H](O[C@H]2[C@H](C)O[C@@H](O[C@@H]3/C(C)=C/C[C@@H]4C[C@@H](C[C@]5(C=C[C@H](C)[C@@H](C6CCCCC6)O5)O4)OC(=O)[C@@H]4C=C(C)[C@@H](O)[C@H]5OC/C(=C\C=C\[C@@H]3C)[C@]54O)C[C@@H]2OC)O[C@@H](C)[C@@H]1O,0.776 ± 0.03
21,O=C(O)C[C@H](O)C[C@H](O)/C=C/c1c(C2CC2)nc2ccccc2c1-c1ccc(F)cc1,1.19 ± 0.13
22,CN(N=O)C(=O)N[C@H]1C(O)O[C@H](CO)[C@@H](O)[C@@H]1O (mixture of isomers),0.929 ± 0.021
23,CO[C@H]1/C=C/O[C@@]2(C)Oc3c(C)c(O)c4c(O)c(c(/C=N/N5CCN(C)CC5)c(O)c4c3C2=O)NC(=O)/C(C)=C\C=C\[C@H](C)[C@H](O)[C@@H](C)[C@@H](O)[C@@H](C)[C@H](OC(C)=O)[C@@H]1C,0.0102 ± 0.00021
24,CC(=O)N(CC(O)CO)c1c(I)c(C(=O)NCCO)c(I)c(C(=O)NCC(O)CO)c1I (stereo unspecified),1.05 ± 0.036
25,O=C(Nc1ccccc1)OCC(CN1CCCCC1)OC(=O)Nc1ccccc1 (stereo unspecified),0.903 ± 0.047
26,CC(=O)Oc1cc2c(s1)CCN(C(C(=O)C1CC1)c1ccccc1F)C2 (stereo unspecified),1.08 ± 0.1

row,SMILES,normalized growth
1,Cc1ccc(Nc2c(F)cccc2Cl)c(CC(=O)O)c1,1.11 ± 0.053
2,CC(=O)Nc1cccc(O)c1,1.02 ± 0.014
3,CC[N+](C)(CC)CCOC(=O)C(O)(c1ccccc1)C1CCCCC1 (stereo unspecified),1.1 ± 0.03
4,C=CCCCCCCCCC(=O)[O-].C=CCCCCCCCCC(=O)[O-].[Zn+2],1.15 ± 0.041
5,S=C1SCN(Cc2ccccc2)CN1Cc1ccccc1,1.11 ± 0.061
6,CCN(CC)CCNC(=O)COc1ccc(OC)cc1,0.869 ± 0.0096
7,O=c1[nH]cnc2c1ncn2[C@@H]1O[C@H](CO)[C@@H](O)[C@H]1O,1.13 ± 0.034
8,CN1CCN(c2c(F)cc3c(=O)c(C(=O)O)cn4c3c2SCC4)CC1,0.02519 ± 0.00023
9,Cc1c(NC(C)C)c(=O)n(-c2ccccc2)n1C,0.981 ± 0.15
10,O=C(OC[C@H]1O[C@@H](OC(=O)c2cc(O)c(O)c(OC(=O)c3cc(O)c(O)c(O)c3)c2)[C@H](OC(=O)c2cc(O)c(O)c(OC(=O)c3cc(O)c(O)c(O)c3)c2)[C@@H](OC(=O)c2cc(O)c(O)c(OC(=O)c3cc(O)c(O)c(O)c3)c2)[C@@H]1OC(=O)c1cc(O)c(O)c(OC(=O)c2cc(O)c(O)c(O)c2)c1)c1cc(O)c(O)c(OC(=O)c2cc(O)c(O)c(O)c2)c1,1.08 ± 0.013
11,CC(C)(Oc1ccc(C(=O)c2ccc(Cl)cc2)cc1)C(=O)O,0.976 ± 0.024
12,CO[C@@]1(NC(=O)C(C(=O)O)c2ccc(O)cc2)C(=O)N2C(C(=O)O)=C(CSc3nnnn3C)CO[C@@H]21 (stereo partly specified),0.993 ± 0.045
13,O=c1[nH]cc(F)c(=O)[nH]1,0.0109 ± 0.0049
14,CCC(C)(C)C(=O)O[C@H]1C[C@@H](C)C=C2C=C[C@H](C)[C@H](CC[C@@H]3C[C@@H](O)CC(=O)O3)[C@H]21,0.777 ± 0.071
15,C[C@]12CCC(=O)C=C1[C@@H]1C[C@@H]1[C@H]1[C@@H]3[C@@H]4C[C@@H]4[C@@]4(CCC(=O)O4)[C@@]3(C)CC[C@@H]12,1.07 ± 0.069
16,CC(=O)Nc1ncc([N+](=O)[O-])s1,0.899 ± 0.018
17,O=C(O)CCC(=O)OC[C@@H](NC(=O)C(Cl)Cl)[C@H](O)c1ccc([N+](=O)[O-])cc1,0.014 ± 0.00072
18,CC(C)(S)[C@@H](N)C(=O)O,1.083 ± 0.0063
19,Nc1cc(C(Cl)=C(Cl)Cl)c(S(N)(=O)=O)cc1S(N)(=O)=O,1.01 ± 0.036
20,COc1cccc2c1C(=O)c1c(O)c3c(c(O)c1C2=O)C[C@@](O)(C(C)=O)C[C@@H]3O[C@H]1C[C@H](N)[C@H](O)[C@H](C)O1,0.946 ± 0.016
21,CN(C/C=C/c1ccccc1)Cc1cccc2ccccc12,0.885 ± 0.019
22,CCn1cc(C(=O)O)c(=O)c2cc(F)c(N3CCNC(C)C3)c(F)c21 (stereo unspecified),0.0416 ± 0.00075
23,OC[C@H]1O[C@@H](O[C@H]2[C@H](O)[C@@H](O)C(O)O[C@@H]2CO)[C@H](O)[C@@H](O)[C@H]1O (stereo partly specified),1.14 ± 0.057
24,O=C(COc1ccc(Cl)cc1)N1CCN(Cc2ccc3c(c2)OCO3)CC1,0.928 ± 0.019

# Reference: the supplement of paper PMC6331611
